Assay outcomes: PubChem, National Center for Advancing Translational Sciences (NCATS)
The list is not random: actives were taken first. Their share in the collection is about 11%.
3T3 cytotox – kills NIH 3T3 cells. NIH 3T3 viability, CellTiter-Glo ATP luminescence, 48-72 h. Potency, µM (titrated, usually from 96.7 µM), for inactives: at the highest dose activity change, negative = cytotoxicity, most hits filed as inhibitors. 94,000 compounds, 4.3% hits; also: % is scaled to controls: 0 for no effect and ±100 for the full control effect; nearly all actives have a fitted effect of over 55% in size
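Cytotoxicity is measured as loss of cellular ATP: NIH 3T3 cells (400/well) are exposed to compound for 48 or 72 hr at 37 °C, then CellTiter-Glo luminescence is imaged after 10 min at room temperature.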
FLuc inh-1 – blocks purified firefly luciferase enzyme activity. AID 1347043. P08659. purified P. pyralis luciferase, luminescence, biochemical. 76,000 compounds, 2.5% hits. Potency, µM (doses to about 115 µM), actives largely listed as inhibitors; also: % is scaled to controls: 0 for no effect and ±100 for the full control effect; nearly all actives have a fitted effect of over 65% in size
Target sequence (P08659 whole entry, looked up): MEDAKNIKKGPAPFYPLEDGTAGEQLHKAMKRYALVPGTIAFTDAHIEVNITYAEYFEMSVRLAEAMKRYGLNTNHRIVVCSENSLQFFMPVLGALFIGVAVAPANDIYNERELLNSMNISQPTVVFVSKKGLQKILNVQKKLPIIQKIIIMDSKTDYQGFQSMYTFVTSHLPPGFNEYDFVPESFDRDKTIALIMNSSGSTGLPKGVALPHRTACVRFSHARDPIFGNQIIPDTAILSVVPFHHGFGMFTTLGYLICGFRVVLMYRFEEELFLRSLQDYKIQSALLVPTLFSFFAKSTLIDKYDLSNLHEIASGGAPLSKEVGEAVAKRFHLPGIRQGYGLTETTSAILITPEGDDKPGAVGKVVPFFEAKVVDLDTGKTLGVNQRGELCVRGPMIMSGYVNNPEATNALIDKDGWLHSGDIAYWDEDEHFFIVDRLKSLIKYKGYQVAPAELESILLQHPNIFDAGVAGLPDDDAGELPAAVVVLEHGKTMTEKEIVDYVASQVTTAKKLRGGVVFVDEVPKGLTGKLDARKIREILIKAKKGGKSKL
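Cell-free enzyme assay, 10nM P. pyralis luciferase, luciferin and ATP each at 10uM. Inhibition profiled over a 6-point titration, read as luminescence.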
HEK cytotox – cytotoxic compounds in HEK 293 cells; HEK 293 viability, ATP luminescence (CellTiter-Glo), 48-72 h; Potency, µM (highest dose often 115 µM), without a hit: at the top dose activity change, negative = cytotoxicity, actives largely listed as inhibitors; 94,000 compounds, 6.6% hits; AID 1345083; also: % is scaled to controls: 0 for no effect and ±100 for the full control effect; nearly all actives have a fitted effect of over 60% in size
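Luminescence from cellular ATP, measured with CellTiter-Glo, indicates HEK 293 viability. Cells plated at 250 cells/well are treated with compound for 48 or 72 hr at 37 degree Celsius before reagent addition.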
hNpr1 antagonist – antagonists of human natriuretic peptide receptor Npr1 | HEK293 hNpr1 GloSensor cGMP, ANP-stimulated luminescence | 76,000 compounds, 1.6% hits | P16066 | Potency, µM (highest dose often 46.3 µM), without a hit: at the highest dose activity change, negative = inhibition, actives largely listed as inhibitors; calls by dose curve; also: % is scaled to controls: 0 for no effect and ±100 for the full control effect; nearly all actives have a fitted effect of over 60% in size
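Compound pre-incubated 30 min at room temperature on GloSensor-loaded HEK293 cells stably carrying hNpr1 and the pGS-40F cGMP biosensor. Stimulation uses hNppA at 0.1 nM final; luminescence is taken at baseline and 20 min post-agonist.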
FLuc SDR -ATP – binders stabilizing firefly luciferase, without ATP; shares compounds with FLuc inh-1; Purified FLuc-C-HiBiT, Nano-Glo HiBiT luminescence, no ATP; Potency, µM (doses to about 32.7 µM), for inactives: at the top dose activation (signal gain), most hits filed as activators; 1,300 compounds, 7.8% hits; AID 1963318; also: nearly all actives have a fitted effect of over 55% in size
FLuc SDR ATP – binders stabilizing firefly luciferase, plus ATP. Potency, µM (doses to about 32.7 µM), inactives show at the highest dose activation (gain of signal), hits mostly activators. purified FLuc-C-HiBiT + ATP, HiBiT complementation luminescence. shares compounds with FLuc inh-1. AID 1963319. 1,300 compounds, 8.7% hits;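 also: signal reports ligand binding via conformational change of the enzyme rather than luciferase catalysis; % of control where 0% means no effect; nearly all actives have a fitted effect of over 55% in size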
FLuc inh-2 – inhibitors of firefly luciferase enzymatic activity | shares compounds with FLuc inh-1 | 1,300 compounds, 42% hits | purified FLuc-C-HiBiT enzyme, luciferin luminescence | Potency, µM (series often up to 32.7 µM), for inactives: at the top dose activity change, negative = inhibition, hits mostly inhibitors; also: % is scaled to controls: 0 for no effect and ±100 for the full control effect; nearly all actives have a fitted effect of over 70% in size
* hit, by the source's call; i = inactive; ? = inconclusive; · = no result shown; ! = not active in a repeat; [ ] = remark or other dose. Unless noted, calls follow the shape of the dose curve; as a rule, active = well fitted curve in the direction sought with a large enough effect; inconclusive = small, poorly fitted or top-dose-only effect, or another doubt; inactive = no such curve, though single readings can be large; an effect the other way counts as inactive or inconclusive. Potency is read from the fitted curve at half-maximal effect.

SMILES	3T3 cytotox	FLuc inh-1	HEK cytotox	hNpr1 antagonist	FLuc SDR -ATP	FLuc SDR ATP	FLuc inh-2
CC(=O)NC1(C)CN(Cc2ccc(-c3ccccc3OCc3ccccc3)s2)C1	28.2µM*	7.08µM*	39.8µM*	?	12.6%[49.3 µM]	10.5%[49.3 µM]	?
COc1ccc(F)cc1-c1ccc(COc2ccc3c(cnn3CCC(=O)O)c2)cc1	-31.2%[138 µM]	22.4µM*	?	1.8%[70.6 µM]	15.8%[49.3 µM]	9.7%[49.3 µM]	?
Cn1cc(C2c3nccn3CCCN2C(=O)c2ncccc2F)cn1 (centres undefined)	-15.5%	i	4.6%	1.6%	·	·	·
Cc1nccn1CCN(C)c1ccc(-c2nc(COc3ccccc3)no2)cn1	?	12.6µM*	?	?	19.7%	18.3%	9.89µM*
COc1ccc(NC(=O)N2CCc3c(C(=O)N(C)C)cccc32)cc1	?	0.251µM*	?	3.98µM*	?	0.157µM*	0.111µM*
O=C1CO[C@H]2CCN(Cc3ccccc3O)CC[C@@H]2N1Cc1ccccc1	-19.3%[138 µM]	i	?	-4.1%[70.6 µM]	·	·	·
CCOc1ccccc1C(=O)Nc1cccc(-c2nc3ccccc3s2)c1	·	·	·	·	13.5%	11.0%	?
CCC(CC)C(=O)Nc1cccc(-c2nc3ccccc3s2)c1	·	·	·	·	26.2%	7.3%	?
Cc1nn(-c2ccc(C(C)(C)C)cc2)c(C)c1[C@@H]1C=C[C@@H](NC(=O)COCC(=O)O)C1	?	22.4µM*	2.7%[172 µM]	-1.9%[70.6 µM]	27.6%[49.3 µM]	17.6%[49.3 µM]	?
O=C(Nc1cccc2ccccc12)O[C@@H]1CO[C@H]2[C@@H]1OC[C@@H]2NS(=O)(=O)c1cccc2cccnc12	-29.8%	i	-20.3%	-2.9%	·	·	·
COCc1nc(C2CCCN(C(=O)COc3ccc(F)cc3)C2)no1 (centres undefined)	-16.4%	i	-3.1%	-10.0%	·	·	·
O=c1cc(C2CC(NC3CCC4(CCNCC4)CC3)C2)nc(C2CC2)[nH]1 (centres undefined)	3.0%	i	-4.6%	-0.3%	·	·	·
COc1cccc(-c2ccc(CN3CC4CCC(C3)N4c3ccc(C(F)(F)F)cc3)cc2)c1	-2.4%	i	-12.5%	12.5%	·	·	·
CC(=O)Nc1ccc(CN(C)Cc2cccc(C(F)(F)F)c2)cc1	-26.0%	·	?	·	·	·	·
O=C(N1c2ccccc2CC1c1noc(C2CCOCC2)n1)C1(c2ccccc2)CC1 (centres undefined)	-23.5%	8.91µM*	?	-20.8%	19.3%	14.5%	?
COc1cccc(-c2cc3c(=O)n(CCNC(=O)c4nn(C)c5ccccc45)ccn3n2)c1	?	?	?	-21.2%	·	·	·
O=C(c1nc(-c2ccc(F)cc2)c2ccccn12)N1CCN(c2ncccn2)CC1	?	i	?	-3.1%	·	·	·
O=C(C1CCCC1)N1CCn2c(nn(-c3ccncc3)c2=O)C1	?	i	?	2.8%[70.6 µM]	·	·	·
CN1CCN(c2ccc(-c3cc4c(ccn4C)c(C(=O)NCCN4CCNC4=O)n3)cc2)CC1	?	4.47µM*	?	5.8%	24.7%	16.0%	?
COc1ccc(NC(=O)N2CCc3c(C(=O)N(C)Cc4ccco4)cccc32)cc1	-26.8%	3.98µM*	?	?	?	2.48µM*	1.76µM*
O=C(O)c1ccccc1-c1nc2ccccc2s1	·	·	·	·	23.0%	13.6%	-15.1%
COC[C@H]1CCCN1Cc1cn(Cc2ccccc2)nc1-c1cc2ccccc2o1	?	?	?	-12.3%	·	·	·
O=C(NCc1ccc(F)cc1Cl)C1CCN(C(=O)c2ncn3c2COC(c2ccccc2)C3)CC1 (centres undefined)	i	12.6µM*	-2.3%	-11.7%	12.9%	?	?
CC(C)(O)C#Cc1ccc(CN2CCC(CO)(CCCc3ccccc3)CC2)cc1	?	i	?	-4.3%	·	·	·
Cc1ccc(C2Cn3nnc(C(=O)N4CCC(C(=O)NC5CC5)CC4)c3CO2)cc1 (centres undefined)	-17.5%	10µM*	-4.7%	-3.4%	12.1%	?	?
